Source: PubChem BioAssay AID1159580 (chemical genetic matrix, 2015)
Where “and” joins values, the source holds several entries; their conditions need not be identical. Equal values may be shown once. About 2,000 (36%) of roughly 5,500 compounds were called active. Another 18% or so got no clear call; they are omitted. No stated cut-off is given here; in the data, active means normalized growth mostly below about 0.91 (no sharp cut-off); inconclusive means no clear call, values can overlap the other calls; inactive means mostly above about 0.92. This is one part of the list.

Test: chemical genetic growth profiling, strain panel (AID 1159580);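 further: tested at 20 µM; growth read once vehicle control cultures reached saturation at 30 °C; 1 = growth at the plate median or of vehicle wells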
Details: S. cerevisiae deletion strains, growth OD

Measured: normalized growth

CC(C)=CCC[C@](C)(O)C1CC=C(C)CC1 (stereo partly specified)
inactive: locus YAL021C, strain ccr4, stronger effect = lower value 0.958 | locus YAL026C, strain drs2, stronger effect = lower value 0.987 | locus YAL030W, strain snc1, stronger effect = lower value 0.994 | locus YBL061C, strain skt5, stronger effect = lower value 0.98 | locus YBR009C, strain hhf1, stronger effect = lower value 0.996 | locus YBR021W, strain FUR4, stronger effect = lower value 0.966 | locus YBR023C, strain chs3, stronger effect = lower value 0.981 | locus YBR171W, strain sec66, stronger effect = lower value 0.967 | locus YBR229C, strain ROT2, stronger effect = lower value 1.02 | locus YBR231C, strain swc5, stronger effect = lower value 1 | locus YBR279W, strain paf1, stronger effect = lower value 0.99 | locus YCL011C, strain gbp2, stronger effect = lower value 0.979 | locus YCL016C, strain dcc1, stronger effect = lower value 0.992 | locus YCL029C, strain bik1, stronger effect = lower value 1 | locus YCL061C, strain MRC1, stronger effect = lower value 0.982 | locus YCL069W, strain vba3, stronger effect = lower value 0.987 | locus YCR088W, strain abp1, stronger effect = lower value 0.986 | locus YDL005C, strain med2, stronger effect = lower value 0.971 | locus YDL035C, strain GPR1, stronger effect = lower value 0.984 | locus YDL040C, strain nat1, stronger effect = lower value 1 | locus YDL074C, strain BRE1, stronger effect = lower value 0.995 | locus YDL101C, strain DUN1, stronger effect = lower value 1.02 | locus YDL134C, strain PPH21, stronger effect = lower value 1.02 | locus YDL185W, strain tfp1, stronger effect = lower value 0.987 | locus YDL192W, strain arf1, stronger effect = lower value 0.969 | locus YDR001C, strain nth1, stronger effect = lower value 0.994 | locus YDR069C, strain doa4, stronger effect = lower value 0.995 | locus YDR101C, strain arx1, stronger effect = lower value 0.976 | locus YDR137W, strain rgp1, stronger effect = lower value 0.972 | locus YDR159W, strain sac3, stronger effect = lower value 1 | locus YDR162C, strain NBP2, stronger effect = lower value 1.04 | locus YDR195W, strain ref2 1 | locus YDR297W, strain sur2, stronger effect = lower value 1.01 | locus YDR318W, strain mcm21, stronger effect = lower value 1 | locus YDR334W, strain swr1, stronger effect = lower value 0.985 | locus YDR335W, strain msn5, stronger effect = lower value 0.984 | locus YDR388W, stronger effect = lower value 1 | locus YDR392W, strain spt3, stronger effect = lower value 0.906 | locus YDR502C, strain sam2, stronger effect = lower value 0.973 | locus YEL003W, strain gim4, stronger effect = lower value 0.983 | locus YEL037C, strain rad23, stronger effect = lower value 0.978 | locus YEL061C, strain CIN8 (second series), stronger effect = lower value 0.983 | locus YEL061C, strain CIN8, stronger effect = lower value 1.02 | locus YER015W, strain faa2, stronger effect = lower value 0.987 | locus YER016W, strain bim1, stronger effect = lower value 0.987 | locus YER110C, stronger effect = lower value 0.982 | locus YER111C, strain swi4, stronger effect = lower value 0.969 | locus YER155C, strain BEM2 (second series), stronger effect = lower value 0.985 | locus YER155C, strain BEM2, stronger effect = lower value 1.02 | locus YER167W, strain BCK2, stronger effect = lower value 1.01 | locus YFR010W, strain ubp6, stronger effect = lower value 0.976 | locus YGL078C, strain dbp3, stronger effect = lower value 0.97 | locus YGL086W, strain mad1, stronger effect = lower value 0.976 | locus YGL167C, strain pmr1, stronger effect = lower value 0.982 | locus YGL173C, strain kem1, stronger effect = lower value 0.981 | locus YGL227W, strain vid30, stronger effect = lower value 0.981 | locus YGL240W, strain doc1, stronger effect = lower value 0.994 | locus YGL248W, strain PDE1, stronger effect = lower value 1.02 | locus YGL253W, strain hxk2, stronger effect = lower value 0.959 | locus YGR135W, strain pre9, stronger effect = lower value 1.01 | locus YGR252W, strain gcn5, stronger effect = lower value 0.962 | locus YHR013C, strain ard1, stronger effect = lower value 0.997 | locus YHR027C, strain rpn1, stronger effect = lower value 0.999 | locus YHR030C, strain SLT2, stronger effect = lower value 1.02 and 1 | locus YHR079C, strain IRE1 (second series), stronger effect = lower value 0.98 | locus YHR079C, strain IRE1, stronger effect = lower value 0.988 | locus YHR094C, strain hxt1, stronger effect = lower value 0.985 | locus YHR129C, strain ARP1, stronger effect = lower value 1.02 | locus YHR142W, strain chs7, stronger effect = lower value 0.953 | locus YHR200W, strain rpn10, stronger effect = lower value 1 | locus YIL066C, strain RNR3, stronger effect = lower value 1.02 | locus YIL073C, strain SPO22, stronger effect = lower value 1.02 | locus YIL125W, strain kgd1, stronger effect = lower value 0.997 | locus YIR030C, strain dcg1, stronger effect = lower value 0.991 | locus YJL092W, strain hpr5, stronger effect = lower value 0.958 | locus YJL095W, strain BCK1 (second series), stronger effect = lower value 0.976 | locus YJL095W, strain BCK1, stronger effect = lower value 1.04 and 0.993 | locus YJL115W, strain asf1, stronger effect = lower value 0.988 | locus YJL129C, strain trk1, stronger effect = lower value 0.973 | locus YJL134W, strain LCB3, stronger effect = lower value 1.01 | locus YJL154C, strain vps35, stronger effect = lower value 0.995 | locus YJL164C, strain tpk1, stronger effect = lower value 1 | locus YJL166W, strain qcr8, stronger effect = lower value 0.989 | locus YJL168C, strain set2, stronger effect = lower value 0.987 | locus YJL187C, strain SWE1 (second series), stronger effect = lower value 1.03 | locus YJL187C, strain SWE1, stronger effect = lower value 0.987
